Source: the supplement of paper PMC8728848
About 410 targets per protein were measured; listed, in parts, are those with the strongest signals and a random draw of the rest.

Tests used:
Assay in all cases: glycan array binding signal (z-score within array); higher = stronger binding
Details in all cases: glycan notation: IUPAC condensed, linker removed
[1] = target: Fuc(a1-2)Gal
Outline: (§1)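 Arrays were curated from the Consortium for Functional Glycomics database, 3228 in total, and kept only where the protein sequence was available. Binding is expressed as a within-array Z-score. This score was averaged across arrays of the same protein sequence at different concentrations or buffers and across linkers, and negative values can be read as non-binding.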

[2] = target: Fuc(a1-2)Gal(b1-3)GlcNAc(b1-3)[Fuc(a1-2)Gal(b1-3)GlcNAc(b1-6)]GalNAc
Outline: as §1

[3] = target: Fuc(a1-2)Gal(b1-3)GlcNAc6S
Outline: as §1

[4] = target: Fuc(a1-2)Gal(b1-4)GlcNAc(b1-2)Man(a1-3)[Fuc(a1-2)Gal(b1-4)GlcNAc(b1-2)Man(a1-6)]Man(b1-4)GlcNAc(b1-4)[Fuc(a1-6)]GlcNAc
Outline: as §1

[5] = target: Fuc(a1-2)Gal(b1-4)GlcNAc(b1-3)GalNAc
Outline: as §1

[6] = target: Fuc(a1-2)Gal(b1-4)GlcNAc(b1-3)[Fuc(a1-2)Gal(b1-4)GlcNAc(b1-6)]GalNAc
Outline: as §1

[7] = target: Fuc(a1-2)[Gal(a1-3)]Gal(b1-3)GalNAc
Outline: as §1

[8] = target: Fuc(a1-2)[Gal(a1-3)]Gal(b1-3)GlcNAc
Outline: as §1

[9] = target: Fuc(a1-2)[Gal(a1-3)]Gal(b1-4)Glc
Outline: as §1

[10] = target: Fuc(a1-2)[Gal(a1-3)]Gal(b1-4)GlcNAc(b1-3)GalNAc
Outline: as §1

[11] = target: Fuc(a1-2)[GalNAc(a1-3)]Gal
Outline: as §1

[12] = target: Fuc(a1-2)[GalNAc(a1-3)]Gal(b1-3)GlcNAc
Outline: as §1

[13] = target: Fuc(a1-2)[GalNAc(a1-3)]Gal(b1-3)GlcNAc(b1-2)Man(a1-3)[Fuc(a1-2)[GalNAc(a1-3)]Gal(b1-3)GlcNAc(b1-2)Man(a1-6)]Man(b1-4)GlcNAc(b1-4)GlcNAc
Outline: as §1

[14] = target: Fuc(a1-2)[GalNAc(a1-3)]Gal(b1-3)GlcNAc(b1-6)GalNAc
Outline: as §1

[15] = target: Fuc(a1-2)[GalNAc(a1-3)]Gal(b1-4)Glc
Outline: as §1

[16] = target: Gal(a1-4)Gal(b1-4)GlcNAc(b1-2)Man(a1-3)[Gal(a1-4)Gal(b1-4)GlcNAc(b1-2)Man(a1-6)]Man(b1-4)GlcNAc(b1-4)GlcNAc
Outline: as §1

[17] = target: Gal(b1-2)Gal
Outline: as §1

[18] = target: Gal(b1-3)Gal
Outline: as §1

[19] = target: Gal(b1-3)GalNAc(a1-3)[Fuc(a1-2)]Gal(b1-4)Glc
Outline: as §1

[20] = target: Gal(b1-3)GalNAc(a1-3)[Fuc(a1-2)]Gal(b1-4)GlcNAc
Outline: as §1

[21] = target: Gal(b1-3)[Fuc(a1-4)]GlcNAc(b1-2)Man(a1-3)[Gal(b1-3)[Fuc(a1-4)]GlcNAc(b1-2)Man(a1-6)]Man(b1-4)GlcNAc(b1-4)[Fuc(a1-6)]GlcNAc
Outline: as §1

[22] = target: Gal(b1-3)[Fuc(a1-4)]GlcNAc(b1-6)GalNAc
Outline: as §1

[23] = target: Gal(b1-4)GalNAc(a1-3)[Fuc(a1-2)]Gal(b1-4)GlcNAc
Outline: as §1

[24] = target: Gal(b1-4)GlcNAc(a1-6)Gal(b1-4)GlcNAc
Outline: as §1

[25] = target: Gal(b1-4)GlcNAc(b1-3)Gal(b1-4)Glc
Outline: as §1

[26] = target: Gal(b1-4)GlcNAc(b1-3)Gal(b1-4)[Fuc(a1-3)GlcNAc(b1-6)]Gal(b1-4)Glc
Outline: as §1

[27] = target: Gal(b1-4)GlcNAc(b1-6)[Gal(b1-3)]GalNAc
Outline: as §1

[28] = target: Gal3S(b1-4)GlcNAc
Outline: as §1

[29] = target: GalNAc(b1-3)GalNAc
Outline: as §1

[30] = target: GalNAc(b1-4)Gal(b1-4)Glc
Outline: as §1

[31] = target: GalNAc(b1-4)GlcNAc
Outline: as §1

[32] = target: Kdn(a2-3)Gal(b1-4)Glc
Outline: as §1

[33] = target: Man(a1-2)Man(a1-3)[Man(a1-2)Man(a1-6)]Man(a1-6)[Man(a1-2)Man(a1-2)Man(a1-3)]Man(b1-4)GlcNAc(b1-4)GlcNAc
Outline: as §1

[34] = target: Neu5Ac(a2-3)Gal(b1-3)GlcNAc(b1-3)Gal(b1-3)GlcNAc
Outline: as §1

[35] = target: Neu5Ac(a2-3)Gal(b1-4)GlcNAc(b1-2)Man
Outline: as §1

[36] = target: Neu5Ac(a2-3)Gal(b1-4)[Fuc(a1-3)]GlcNAc(b1-3)Gal(b1-4)[Fuc(a1-3)]GlcNAc(b1-3)Gal(b1-4)[Fuc(a1-3)]GlcNAc
Outline: as §1

[37] = target: Neu5Ac(a2-3)[GalNAc(b1-4)]Gal(b1-4)GlcNAc(b1-3)GalNAc
Outline: as §1

[38] = target: Neu5Ac(a2-6)Gal(b1-4)GlcNAc(b1-2)Man(a1-3)[Neu5Ac(a2-6)Gal(b1-4)GlcNAc(b1-2)Man(a1-6)]Man(b1-4)GlcNAc(b1-4)GlcNAc
Outline: as §1

[39] = target: Neu5Ac(a2-6)Gal(b1-4)GlcNAc(b1-2)Man(a1-6)[Man(a1-3)]Man(b1-4)GlcNAc(b1-4)GlcNAc
Outline: as §1

[40] = target: Neu5Ac(a2-6)GlcNAc(b1-4)GlcNAc
Outline: as §1

[41] = target: Neu5Ac(a2-8)Neu5Ac
Outline: as §1

[42] = target: Neu5Ac(b2-6)GalNAc
Outline: as §1

[43] = target: Neu5Ac9Ac(a2-3)Gal(b1-4)GlcNAc
Outline: as §1

B1: Gal 4 (Homo sapiens), Q8K419 (protein)
chain: MAYVPAPGYQPTYNPTLPYKRPIPGGLSVGMSVYIQGMAKENMRRFHVNFAVGQDDGADVAFHFNPRFDGWDKVVFNTMQSGQWGKEEKKKSMPFQKGKHFELVFMVMPEHYKVVVNGNSFYEYGHRLPVQMVTHLQVDGDLELQSINFLGGQPAAAPYPGAMTIPAYPAGSPGYNPPQMNTLPVMTGPPVFNPRVPYVGALQGGLTVRRTIIIKGYVLPTARNFVINFKVGSSGDIALHLNPRIGDSVVRNSFMNGSWGAEERKVAYNPFGPGQFFDLSIRCGMDRFKVFANGQHLFDFSHRFQAFQMVDTLEINGDITLSYVQI
glycan array binding signal (z-score) [1]: -0.2 | glycan array binding signal (z-score) [2]: -0.088 | glycan array binding signal (z-score) [3]: 1.3 | glycan array binding signal (z-score) [4]: -0.202 | glycan array binding signal (z-score) [5]: -0.199 | glycan array binding signal (z-score) [6]: -0.189 | glycan array binding signal (z-score) [7]: 0.833 | glycan array binding signal (z-score) [8]: 2.91 | glycan array binding signal (z-score) [9]: 3.5 | glycan array binding signal (z-score) [10]: -0.006 | glycan array binding signal (z-score) [11]: -0.2 | glycan array binding signal (z-score) [12]: 4.09 | glycan array binding signal (z-score) [13]: 1.51 | glycan array binding signal (z-score) [14]: 1.99 | glycan array binding signal (z-score) [15]: 9.63 | glycan array binding signal (z-score) [16]: -0.194 | glycan array binding signal (z-score) [17]: -0.201 | glycan array binding signal (z-score) [18]: 0.459 | glycan array binding signal (z-score) [19]: 13.2 | glycan array binding signal (z-score) [20]: 2.3 | glycan array binding signal (z-score) [21]: -0.174 | glycan array binding signal (z-score) [22]: -0.193 | glycan array binding signal (z-score) [23]: 2.3 | glycan array binding signal (z-score) [24]: -0.188 | glycan array binding signal (z-score) [25]: 1.11 | glycan array binding signal (z-score) [26]: -0.185 | glycan array binding signal (z-score) [27]: -0.059 | glycan array binding signal (z-score) [28]: -0.136 | glycan array binding signal (z-score) [29]: -0.182 | glycan array binding signal (z-score) [30]: -0.211 | glycan array binding signal (z-score) [31]: -0.18 | glycan array binding signal (z-score) [32]: -0.243 | glycan array binding signal (z-score) [33]: -0.178 | glycan array binding signal (z-score) [34]: 0.182 | glycan array binding signal (z-score) [35]: -0.197 | glycan array binding signal (z-score) [36]: -0.198 | glycan array binding signal (z-score) [37]: -0.147 | glycan array binding signal (z-score) [38]: -0.187 | glycan array binding signal (z-score) [39]: -0.204 | glycan array binding signal (z-score) [40]: -0.205 | glycan array binding signal (z-score) [41]: -0.203 | glycan array binding signal (z-score) [42]: -0.196 | glycan array binding signal (z-score) [43]: -0.189
